According to PubChem BioAssay (Tox21):
Values joined by “and” are separate entries in the source; they are usually repeats but may differ in a detail not shown here. Equal values may be shown once. Records with an inconclusive call do not appear. Some compounds were tested as several samples or in several runs, with calls that do not always agree. Active and inactive are the calls of the source. Unless noted, calls come from the whole dose curve; as a rule, active = well fitted curve in the direction sought with a large enough effect in the repeat runs; inconclusive = weak or mixed curves; inactive = no such curve, though single readings can be large; an effect the other way counts as inactive or inconclusive.

What was measured:
[1] = qHTS assay to identify aromatase inhibitors - cell viability counter screen (AID 743084);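 note: cells stimulated with testosterone during compound exposure; nearly all actives have a fitted effect of over 55% in size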; note: potency is the fitted concentration of half-maximal effect
[2] = target: Aryl hydrocarbon receptor (Homo sapiens) (UniProt P35869); experiment: qHTS assay to identify small molecule that activate the aryl hydrocarbon receptor (AhR) signaling pathway (AID 743085); note: nearly all actives have a fitted effect of over 15% in size; note: potency is the fitted concentration of half-maximal effect;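 for activation: HG2L7.5c1 human HepG2 liver cells with stably integrated DRE-driven firefly reporter; series mostly up to about 70 µM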
Chain of Aryl hydrocarbon receptor (Homo sapiens) (P35869 whole entry, looked up): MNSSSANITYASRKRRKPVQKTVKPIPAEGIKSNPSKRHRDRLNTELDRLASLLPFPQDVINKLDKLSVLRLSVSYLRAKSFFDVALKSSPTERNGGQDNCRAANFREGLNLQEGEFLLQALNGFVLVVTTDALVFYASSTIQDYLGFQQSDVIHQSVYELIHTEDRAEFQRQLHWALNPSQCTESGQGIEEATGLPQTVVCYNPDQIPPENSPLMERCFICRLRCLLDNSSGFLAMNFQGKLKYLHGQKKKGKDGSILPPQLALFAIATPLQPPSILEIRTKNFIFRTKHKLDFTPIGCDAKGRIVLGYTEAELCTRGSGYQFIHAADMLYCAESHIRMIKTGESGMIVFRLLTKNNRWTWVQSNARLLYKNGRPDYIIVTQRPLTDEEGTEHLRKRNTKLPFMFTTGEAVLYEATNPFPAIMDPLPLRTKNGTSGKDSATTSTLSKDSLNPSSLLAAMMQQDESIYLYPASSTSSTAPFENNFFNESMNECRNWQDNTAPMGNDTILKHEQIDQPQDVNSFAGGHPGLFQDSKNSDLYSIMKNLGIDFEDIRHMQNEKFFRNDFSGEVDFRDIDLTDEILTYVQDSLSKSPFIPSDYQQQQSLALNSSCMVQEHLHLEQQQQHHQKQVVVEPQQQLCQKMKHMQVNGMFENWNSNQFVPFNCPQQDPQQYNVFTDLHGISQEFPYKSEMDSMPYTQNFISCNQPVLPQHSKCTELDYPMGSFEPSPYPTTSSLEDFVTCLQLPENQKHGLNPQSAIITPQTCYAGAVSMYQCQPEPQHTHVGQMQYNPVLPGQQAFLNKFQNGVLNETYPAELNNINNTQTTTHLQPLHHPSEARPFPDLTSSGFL
In short: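 Cell line HG2L7.5c1 (human hepatoma, 20× DRE-luc). Plated, 5 h 37C, compound/DMSO added, 24 h 37C. CellTiter-Fluor 30 min 37C → fluorescence; then ONE-Glo 30 min RT → luminescence.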

[3] = qHTS assay to identify small molecule that activate the aryl hydrocarbon receptor (AhR) signaling pathway - cell viability counter screen (AID 743086); note: nearly all actives have a fitted effect of over 45% in size; note: potency is the fitted concentration of half-maximal effect
In short: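 HepG2-AhR-luc (HG2L7.5c1) cells, 4000/well, were preincubated 5 h at 37C, exposed to compound in qHTS format for 24 hr at 37C, then given CellTiter-Fluor for 30 min; viability was read as fluorescence in the reporter wells.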

[4] = target: Peroxisome proliferator-activated receptor gamma (Homo sapiens) (UniProt P37231); experiment: qHTS assay to identify small molecule agonists of the peroxisome proliferator-activated receptor gamma (PPARg) signaling pathway (AID 743094; active = well fitted activation curve with a large enough effect in the signal ratio in the repeat runs, not every such curve was filed as active; the % refers to the signal ratio)
Chain of Peroxisome proliferator-activated receptor gamma (Homo sapiens) (P37231 whole entry, looked up): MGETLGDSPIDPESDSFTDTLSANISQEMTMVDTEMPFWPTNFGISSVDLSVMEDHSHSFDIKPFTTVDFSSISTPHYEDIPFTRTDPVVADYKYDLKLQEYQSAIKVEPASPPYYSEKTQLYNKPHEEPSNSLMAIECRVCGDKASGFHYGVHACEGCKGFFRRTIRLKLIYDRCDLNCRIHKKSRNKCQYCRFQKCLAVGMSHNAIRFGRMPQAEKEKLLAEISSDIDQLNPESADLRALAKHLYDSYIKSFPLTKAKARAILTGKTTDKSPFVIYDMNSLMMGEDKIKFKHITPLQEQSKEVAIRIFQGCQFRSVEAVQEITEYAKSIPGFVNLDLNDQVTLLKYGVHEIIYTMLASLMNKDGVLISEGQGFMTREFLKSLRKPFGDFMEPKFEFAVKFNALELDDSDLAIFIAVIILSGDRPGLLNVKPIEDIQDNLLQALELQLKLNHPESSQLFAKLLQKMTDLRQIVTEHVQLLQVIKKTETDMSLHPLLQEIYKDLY
In short: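 Reporter activation was scored by fluorescence of cleaved LiveBLAzer B/G substrate (1 h, room temperature) in PPARg-bla HEK293H cells previously treated 17 h at 37C with DMSO-dissolved compounds.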

[5] = qHTS assay to identify small molecule antagonists of the peroxisome proliferator-activated receptor gamma (PPARg) signaling pathway - cell viability counter screen (AID 743194); note: nearly all actives have a fitted effect of over 55% in size; note: potency is the fitted concentration of half-maximal effect
In short: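 PPARg-UAS-bla HEK293H cells were plated, rested 5 h at 37 C, then treated with compounds plus rosiglitazone (50 nM final) for 17 h at 37 C; viability was then read by CellTiter-Glo luminescence after 30 min at room temperature.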

[6] = qHTS assay for small molecule agonists of the antioxidant response element (ARE) signaling pathway (AID 743202; active = well fitted activation curve with a large enough effect in the signal ratio in the repeat runs, not every such curve was filed as active; the % refers to the signal ratio; note: potency is the fitted concentration of half-maximal effect)
In short: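 Following a 16 h, 37 C exposure of reporter HepG2 cells (ARE-driven beta-lactamase, 2,000 cells/well) to compounds, FRET substrate was applied for 2 h at room temperature and fluorescence intensity recorded.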

[7] = qHTS assay for small molecule agonists of the antioxidant response element (ARE) signaling pathway - cell viability counter screen (AID 743203; calls by dose curve; note: nearly all actives have a fitted effect of over 55% in size; note: potency is the fitted concentration of half-maximal effect)
In short: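 Viability counter screen: stably transfected ARE-bla HepG2 line, 16 hrs compound exposure at 37C/5% CO2, ATP-based CellTiter-Glo luminescence measured in the reporter wells.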

[8] = qHTS assay for small molecule activators of the heat shock response signaling pathway - cell viability counter screen (AID 743209); note: nearly all actives have a fitted effect of over 50% in size; note: potency is the fitted concentration of half-maximal effect
In short: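 Viability of HSE-bla HeLa cells is measured with CellTiter-Glo in the wells already used for the reporter read. Compound exposure lasts 5 h at 37 C, and luminescence is read after 30 min at room temperature.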

[9] = target: Peroxisome proliferator-activated receptor gamma (Homo sapiens) (UniProt P37231); experiment: qHTS assay to identify small molecule antagonists of the peroxisome proliferator-activated receptor gamma (PPARg) signaling pathway (AID 743191; calls by dose curve; note: nearly all actives have a fitted effect of over 30% in size; note: potency is the fitted concentration of half-maximal effect)
In short: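 GeneBLAzer PPARg UAS-bla HEK293H cells carrying a UAS-driven beta-lactamase reporter were plated at 3000 cells/well, preincubated 5 h at 37C, then given compound for 17 h at 37C; LiveBLAzer B/G FRET substrate was read after 1 h at room temperature.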

[10] = qHTS assay for small molecule activators of the heat shock response signaling pathway (AID 743210; active = well fitted activation curve with a large enough effect in the signal ratio in the repeat runs, with a control signal flat, not every such curve was filed as active; the % refers to the signal ratio; note: series mostly up to about 63 µM)
In short: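 Heat shock element–beta-lactamase HeLa reporter cells; qHTS with compounds for 5 h at 37 C; detection by FRET substrate fluorescence after 2.5 h at RT.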

Measured: Potency

NC(=O)/N=N/C(N)=O
not listed: [9] | [10]
inactive: all other assays above

CCOC(=O)/C=C\C(=O)OCC
not listed: [3]
inactive: all other assays above

CC1=C(/C=C/C(C)=C/C=C/C(C)=C/CO)C(C)(C)CCC1
inactive: [2] | [3] | [4] | [5] | [7]
active: [6] 61.9 µM and 57.4 µM
inactive and 72.3 µM (active): [1]

Clc1cc(Cl)c(Cl)cc1Cl
not listed: [3] | [8]
inactive: all other assays above

CC1(C)O[C@@H]2C[C@H]3[C@@H]4C[C@H](F)C5=CC(=O)CC[C@]5(C)[C@H]4[C@@H](O)C[C@]3(C)[C@]2(C(=O)CO)O1
not listed: [9]
inactive: all other assays above

CC(C)n1c(/C=C/[C@@H](O)C[C@@H](O)CC(=O)O)c(-c2ccc(F)cc2)c2ccccc21
active: [2] 15 µM
not listed: [4] | [9]
inactive: all other assays above

CS(=O)(=O)c1ccc([C@@H](O)[C@@H](CO)NC(=O)C(Cl)Cl)cc1
not listed: [3]
inactive: all other assays above

O=C(O)c1cc(-c2ccccc2)nc2ccccc12
active: [2] 58.4 µM
not listed: [4] | [8]
inactive: all other assays above

ClC1=C(Cl)C(Cl)(Cl)C(Cl)=C1Cl
active: [5] 2.2 µM and 3.09 µM | [7] 13.8 µM and 12.2 µM
inactive: [1] | [2] | [3] | [8]

O=C(c1cc(O)c(O)c(O)c1)c1ccc(O)c(O)c1O
active: [1] 34.3 µM | [2] 15.4 µM | [3] 30.5 µM
inactive: [9] | [5] | [7] | [10]

O=Nc1ccc(O)cc1
53.2 µM (active) and inactive: [2]
not listed: [3]
inactive: all other assays above

CCC(=O)O
not listed: [3]
inactive: all other assays above

CC[Si](OC(C)=O)(OC(C)=O)OC(C)=O
not listed: [3]
inactive: all other assays above

O=S(=O)(O)c1cc(S(=O)(=O)O)c2c(N=Nc3ccccc3)c(O)ccc2c1
active: [1] 24.4 µM and 27.3 µM | [3] 21.8 µM and 21.7 µM
not listed: [4] | [9]
inactive: all other assays above

COC(=O)c1ccccc1O
inactive: [1] | [2] | [3] | [5] | [6] | [7]

CC(C)NCC(O)COc1cccc2ccccc12 (stereo unspecified)
not listed: [4] | [6] | [9]
inactive: all other assays above

CC1=C(CC(=O)O)c2cc(F)ccc2/C1=C\c1ccc(S(C)=O)cc1 (stereo unspecified)
active: [2] 13.3 µM and 24.3 µM
not listed: [6] | [9]
inactive: all other assays above

CC1COc2ccccc2N1C(=O)C(Cl)Cl (stereo unspecified)
17.2 µM (active) and inactive: [2]
active: [1] 27.3 µM | [9] 24.5 µM | [6] 19.3 µM and 27.3 µM
not listed: [4]
inactive: all other assays above

CCCCC/C=C\C/C=C\CCCCCCCC(=O)OC
inactive and 38.9 µM (active): [8]
not listed: [5] | [9]
inactive: all other assays above

Nc1nc2ncc(CNc3ccc(C(=O)N[C@@H](CCC(=O)O)C(=O)O)cc3)nc2c(=O)[nH]1
not listed: [9]
inactive: all other assays above

Cc1cc(O)c2c(c1)C(=O)c1cc(O)cc(O)c1C2=O
inactive: [3] | [4] | [5] | [8]
active: [1] 11.9 µM and 24.3 µM | [2] 5.97 µM and 34.4 µM | [6] 4.23 µM | [7] 23.8 µM

CC1CC(OC(=O)c2ccccc2O)CC(C)(C)C1 (stereo unspecified)
not listed: [3] | [8] | [10]
inactive: all other assays above

O=C(c1ccc(O)cc1)c1ccc(O)cc1O
active: [2] 24.3 µM
not listed: [6] | [8] | [9]
inactive: all other assays above

C[C@@H]1O[C@@H](OC[C@H]2O[C@@H](Oc3c(-c4ccc(O)c(O)c4)oc4cc(O)cc(O)c4c3=O)[C@H](O)[C@@H](O)[C@@H]2O)[C@H](O)[C@H](O)[C@H]1O
inactive: [1] | [2] | [3] | [5] | [7] | [10]

OCCOCCOCCOCCO
not listed: [4] | [9]
inactive: all other assays above

CCCCCC/C=C/CCCCCCCC(=O)O
not listed: [8] | [9]
inactive: all other assays above

CC1(C)CC(N=C=O)CC(C)(CN=C=O)C1 (stereo unspecified)
not listed: [3]
inactive: all other assays above

CCC(C)C=O (stereo unspecified)
not listed: [3] | [8]
inactive: all other assays above

CN(CCOc1ccc(CC2SC(=O)NC2=O)cc1)c1ccccn1 (stereo unspecified)
inactive: [2] | [5] | [7] | [10]
21.6 µM (active) and inactive: [6]

C=C(C)C(=O)OCCCCCC
not listed: [2] | [8] | [9]
inactive: all other assays above

NCCNCCNCCNCCN
not listed: [3] | [6] | [9]
inactive: all other assays above

O=c1c(-c2ccc(O)cc2)coc2cc(O)ccc12
inactive: [1] | [3] | [4] | [5] | [10]

CC(=O)[C@@]1(O)CC[C@H]2[C@@H]3CCC4=CC(=O)CC[C@]4(C)[C@H]3CC[C@@]21C
inactive: [5] | [7] | [10]

CNC[C@H](O)[C@@H](O)[C@H](O)[C@H](O)CO
inactive: [3] | [5] | [6] | [7] | [10]

C[C@@H](O)[C@H]1C(=O)N2C(C(=O)O)=C(S[C@@H]3CN[C@H](C(=O)N(C)C)C3)[C@H](C)[C@H]12
not listed: [2] | [3]
inactive: all other assays above

CCCCCCCCCC(=O)O
active: [9] 30.9 µM
not listed: [2] | [4] | [8]
inactive: all other assays above

CC(C)(C)C(=O)C1C(=O)c2ccccc2C1=O
inactive: [5] | [7] | [8] | [10]

CCCCCCCCCCC=CC1CC(=O)OC1=O (stereo unspecified)
inactive: [3] | [5] | [7] | [8] | [10]

Oc1ccc2ccccc2c1N=Nc1ccccc1
inactive: [4] | [5] | [7] | [8] | [10]
active: [1] 30.6 µM and 24.3 µM | [2] 3.06 µM

S=c1nc[nH]c2nc[nH]c12
inactive: [1] | [8] | [10]
inactive and 23.7 µM (active): [2]
active: [6] 4.74 µM and 7.5 µM | [7] 0.842 µM

Nc1cc(-c2ccncc2)c[nH]c1=O
not listed: [3] | [6]
inactive: all other assays above

CN(C)c1ccc(C(=N)c2ccc(N(C)C)cc2)cc1
active: [5] 23.6 µM
inactive: [4] | [7] | [8] | [10]

CCCCC(CC)COC(=O)CCCCCCCC(=O)OCC(CC)CCCC (stereo unspecified)
inactive: [5] | [6] | [7] | [8] | [10]

Cc1ccc(C(=O)O)o1
not listed: [3] | [6]
inactive: all other assays above

CCCCC(CC)C(=O)OCCOCCOCCOC(=O)C(CC)CCCC (stereo unspecified)
not listed: [2] | [3]
inactive: all other assays above

CC#C[C@]1(O)CC[C@H]2[C@@H]3CCC4=CC(=O)CCC4=C3[C@@H](c3ccc(N(C)C)cc3)C[C@@]21C
inactive: [1] | [2] | [7] | [8]

CCCCNC(N)=O
not listed: [2] | [3]
inactive: all other assays above

Cc1cc(O)cc(C)c1Cl
not listed: [2]
inactive: all other assays above

O=[N+]([O-])c1cc(N(CCO)CCO)ccc1NCCO
inactive: [2] | [5] | [6] | [7] | [10]
active: [1] 48.5 µM and 61.1 µM

Cc1cc(NS(=O)(=O)c2ccc(N)cc2)no1
inactive: [1] | [5] | [6] | [7] | [8] | [10]

C=C(C#N)C(=O)OCC
not listed: [3] | [9]
inactive: all other assays above

CCCCOCCO
not listed: [3] | [8]
inactive: all other assays above

Oc1c(Cl)cc(Cl)c(Cl)c1Cl
inactive: [1] | [4] | [7] | [8]
active: [9] 17 µM

Oc1ccc(OCc2ccccc2)cc1
21.2 µM (active) and inactive: [6]
not listed: [3] | [4] | [9]
inactive: all other assays above

c1ccc2[nH]cnc2c1
not listed: [3] | [8]
inactive: all other assays above

CC(C)(C)C1CCC(O)CC1 (stereo unspecified)
not listed: [2] | [8]
inactive: all other assays above

C/C=C(C)/C=C/C=C(C)C
active: [6] 60.4 µM
not listed: [3] | [9] | [10]
inactive: all other assays above

O=C(Cl)c1c(Cl)c(Cl)c(C(=O)Cl)c(Cl)c1Cl
not listed: [3] | [8]
inactive: all other assays above

CCCCCCCCCCCCN
inactive and 43.6 µM (active): [8]
inactive and 24.3 µM (active): [7]
inactive: [2] | [3] | [4] | [6]

C=C1CC[C@H](O)CC1=C/C=C1\CCC[C@]2(C)[C@@H]([C@H](C)/C=C/[C@H](C)C(C)C)CC[C@@H]12
inactive: [1] | [2] | [7]
active: [6] 13.6 µM and 24.3 µM

Cc1ccc(C)c(C)c1
not listed: [3] | [9]
inactive: all other assays above

Cc1cc(Cc2ccc(N)c(C)c2)ccc1N
inactive: [3] | [5] | [6] | [7] | [8] | [10]

CC(=O)CCc1ccccc1
not listed: [2] | [3]
inactive: all other assays above

CC1=CC[C@H]2C[C@@H]1C2(C)C
not listed: [2] | [9]
inactive: all other assays above

NC(=O)NNc1ccccc1
inactive: [1] | [2] | [5] | [6] | [7] | [10]

O=C(O)c1ccc([N+](=O)[O-])cc1
inactive: [1] | [2] | [5] | [6] | [7] | [10]

O=C1N=C(O)CN1/N=C/c1ccc(-c2ccc([N+](=O)[O-])cc2)o1
inactive and 48.6 µM (active): [3]
not listed: [2] | [4] | [9]
inactive: all other assays above
